Laboratory results reported in PubChem BioAssay (Tox21).
Results filed as inconclusive are left out. Calls of active or inactive are those of the source. Calls follow the shape of the dose curve; as a rule, active = well fitted curve in the direction sought with a large enough effect in the repeat runs; inconclusive = weak or mixed curves; inactive = no such curve, though single readings can be large; an effect the other way counts as inactive or inconclusive.

How the values were obtained:
[1] = Caspase-3/7 induction in CHO-K1 cells by small molecules, qHTS cell viability counter screen (AID 1346979); also: nearly all actives have a fitted effect of over 35% in size
How it was run: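 Viability readout by fluorescence (CellTiter-Fluor) on wild-type CHO-K1 cells exposed for 16hr at 37C and 5% CO2 to compounds delivered in DMSO; reagent incubated 1hr before reading.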

[2] = Caspase-3/7 induction in CHO-K1 cells by small molecules, qHTS assay (AID 1346980); also: nearly all actives have a fitted effect of over 15% in size
How it was run: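 Wild-type CHO-K1 cells exposed to compounds for 17hr at 37 C, 5% CO2. Caspase-3/7 activity then measured by Caspase-Glo 3/7 luminescence after 30min at room temperature.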

[3] = Caspase-3/7 induction in HepG2 cells by small molecules, qHTS cell viability counter screen (AID 1346981); also: nearly all actives have a fitted effect of over 30% in size; as to activity change, negative = cytotoxicity: series mostly up to about 92 µM
How it was run: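 HepG2, WT, 2,000 cells/well; 5 hr pre-incubation 37 C/5% CO2; compound pin-transferred from DMSO; 16 hr exposure; CellTiter-Fluor, 1 hr; fluorescence read.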

[4] = target: Nuclear receptor subfamily 1 group I member 2 (Homo sapiens) (UniProt O75469); test: Human pregnane X receptor (PXR) small molecule agonists, qHTS assay (AID 1346982); also: nearly all actives have a fitted effect of over 35% in size
Nuclear receptor subfamily 1 group I member 2 (Homo sapiens), sequence (O75469 whole entry, looked up): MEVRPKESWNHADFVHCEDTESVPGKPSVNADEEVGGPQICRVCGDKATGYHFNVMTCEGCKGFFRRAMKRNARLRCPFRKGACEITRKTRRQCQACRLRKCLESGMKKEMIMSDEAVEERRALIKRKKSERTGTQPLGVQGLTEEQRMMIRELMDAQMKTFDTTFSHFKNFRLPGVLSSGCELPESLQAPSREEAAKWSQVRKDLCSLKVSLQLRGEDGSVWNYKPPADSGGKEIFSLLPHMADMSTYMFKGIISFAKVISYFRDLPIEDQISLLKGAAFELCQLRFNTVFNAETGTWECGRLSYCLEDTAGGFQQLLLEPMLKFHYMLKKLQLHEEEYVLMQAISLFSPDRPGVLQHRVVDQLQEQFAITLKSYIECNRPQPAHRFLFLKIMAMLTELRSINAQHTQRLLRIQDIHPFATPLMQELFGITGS
How it was run: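 Luciferase signal from ONE-Glo (30 min, room temperature) measured activation of hPXR-driven CYP3A4 reporter expression in PXR-Luc HepG2 cells treated with compounds for 24 hr at 37 C.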

[5] = target: Cytochrome P450 2D6 (Homo sapiens) (UniProt P10635); test: Cytochrome P450 Family 2 Subfamily D Member 6 (CYP2D6) small molecule antagonists: luciferase reporter qHTS assay (AID 1671196); also: nearly all actives have a fitted effect of over 50% in size; as to activity change, negative = inhibition: series mostly up to about 120 µM
Cytochrome P450 2D6 (Homo sapiens), sequence (P10635 whole entry, looked up): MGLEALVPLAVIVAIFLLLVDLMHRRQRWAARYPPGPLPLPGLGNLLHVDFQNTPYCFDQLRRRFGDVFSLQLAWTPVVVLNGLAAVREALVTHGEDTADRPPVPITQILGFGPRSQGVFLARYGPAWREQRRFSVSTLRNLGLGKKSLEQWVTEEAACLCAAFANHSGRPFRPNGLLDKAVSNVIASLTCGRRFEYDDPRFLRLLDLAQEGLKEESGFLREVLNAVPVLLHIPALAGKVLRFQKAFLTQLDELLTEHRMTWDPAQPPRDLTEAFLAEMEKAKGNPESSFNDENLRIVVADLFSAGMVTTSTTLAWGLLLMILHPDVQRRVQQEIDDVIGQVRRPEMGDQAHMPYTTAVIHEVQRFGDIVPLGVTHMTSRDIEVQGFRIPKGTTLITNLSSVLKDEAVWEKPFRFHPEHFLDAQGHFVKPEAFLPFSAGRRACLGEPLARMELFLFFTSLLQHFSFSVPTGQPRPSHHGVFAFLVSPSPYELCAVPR
How it was run: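 Read-out is luminescence from luciferin formed by CYP2D6 turnover of a proluciferin substrate, recorded as relative luminescence units. Reactions ran 1 h at room temperature after NADPH regeneration solution was added.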

[6] = target: Cytochrome P450 2C19 (Homo sapiens) (UniProt P33261); test: Cytochrome P450 Family 2 Subfamily C Member 19 (CYP2C19) small molecule antagonists: luciferase reporter qHTS assay (AID 1671197); also: nearly all actives have a fitted effect of over 65% in size; as to activity change, negative = inhibition: series mostly up to about 120 µM
Cytochrome P450 2C19 (Homo sapiens), sequence (P33261 whole entry, looked up): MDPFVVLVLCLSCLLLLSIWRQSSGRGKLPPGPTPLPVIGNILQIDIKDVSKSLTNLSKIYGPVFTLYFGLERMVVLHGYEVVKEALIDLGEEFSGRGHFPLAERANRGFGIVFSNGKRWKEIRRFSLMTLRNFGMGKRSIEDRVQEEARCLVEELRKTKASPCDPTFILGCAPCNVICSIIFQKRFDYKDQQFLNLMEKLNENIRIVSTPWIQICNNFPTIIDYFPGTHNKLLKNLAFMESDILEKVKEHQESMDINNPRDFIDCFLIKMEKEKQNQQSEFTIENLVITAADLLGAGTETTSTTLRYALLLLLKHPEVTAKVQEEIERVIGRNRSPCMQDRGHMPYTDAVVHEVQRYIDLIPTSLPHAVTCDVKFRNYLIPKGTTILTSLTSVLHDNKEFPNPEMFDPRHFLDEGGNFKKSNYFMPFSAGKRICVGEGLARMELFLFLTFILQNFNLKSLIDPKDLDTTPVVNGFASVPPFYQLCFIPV
How it was run: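 Luminescent readout of CYP2C19 activity: luciferin product detected 20 min after adding detection reagent. Before that, compound and enzyme-substrate mix preincubated 10 min at room temperature; NADPH-regenerating system started a 1 h, 37C reaction. Ketoconazole as positive control.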

[7] = target: Cytochrome P450 2C9 (Homo sapiens) (UniProt P11712); test: Cytochrome P450 Family 2 Subfamily C Member 9 (CYP2C9) small molecule antagonists: luciferase reporter qHTS assay (AID 1671198); also: nearly all actives have a fitted effect of over 50% in size; as to activity change, negative = inhibition: series mostly up to about 120 µM
Cytochrome P450 2C9 (Homo sapiens), sequence (P11712 whole entry, looked up): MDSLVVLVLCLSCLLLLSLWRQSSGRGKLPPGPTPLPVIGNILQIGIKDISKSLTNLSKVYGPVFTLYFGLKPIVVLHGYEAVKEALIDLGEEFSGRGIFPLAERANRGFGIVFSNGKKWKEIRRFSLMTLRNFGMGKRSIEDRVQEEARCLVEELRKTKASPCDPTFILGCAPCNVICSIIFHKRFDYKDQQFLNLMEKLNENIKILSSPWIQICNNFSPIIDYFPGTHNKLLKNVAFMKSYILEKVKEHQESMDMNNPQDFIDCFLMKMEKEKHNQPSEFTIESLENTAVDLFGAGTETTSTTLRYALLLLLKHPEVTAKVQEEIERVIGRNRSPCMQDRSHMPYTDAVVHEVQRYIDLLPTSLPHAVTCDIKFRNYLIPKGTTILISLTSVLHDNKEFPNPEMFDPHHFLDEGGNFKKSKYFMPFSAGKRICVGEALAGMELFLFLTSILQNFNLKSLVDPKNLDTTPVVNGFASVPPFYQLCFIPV
How it was run: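 P450-Glo proluciferin substrate with CYP2C9 enzyme; 10 min RT preincubation, then NADPH regeneration 1 h at 37C; luciferin detection reagent 20 min RT, luminescence in relative luminescence units.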

[8] = target: Cytochrome P450 1A2 (Homo sapiens) (UniProt P05177); test: Cytochrome P450 Family 1 Subfamily A Member 2 (CYP1A2) small molecule antagonists: luciferase reporter qHTS assay (AID 1671199); also: nearly all actives have a fitted effect of over 50% in size; as to activity change, negative = inhibition: series mostly up to about 120 µM
Cytochrome P450 1A2 (Homo sapiens), sequence (P05177 whole entry, looked up): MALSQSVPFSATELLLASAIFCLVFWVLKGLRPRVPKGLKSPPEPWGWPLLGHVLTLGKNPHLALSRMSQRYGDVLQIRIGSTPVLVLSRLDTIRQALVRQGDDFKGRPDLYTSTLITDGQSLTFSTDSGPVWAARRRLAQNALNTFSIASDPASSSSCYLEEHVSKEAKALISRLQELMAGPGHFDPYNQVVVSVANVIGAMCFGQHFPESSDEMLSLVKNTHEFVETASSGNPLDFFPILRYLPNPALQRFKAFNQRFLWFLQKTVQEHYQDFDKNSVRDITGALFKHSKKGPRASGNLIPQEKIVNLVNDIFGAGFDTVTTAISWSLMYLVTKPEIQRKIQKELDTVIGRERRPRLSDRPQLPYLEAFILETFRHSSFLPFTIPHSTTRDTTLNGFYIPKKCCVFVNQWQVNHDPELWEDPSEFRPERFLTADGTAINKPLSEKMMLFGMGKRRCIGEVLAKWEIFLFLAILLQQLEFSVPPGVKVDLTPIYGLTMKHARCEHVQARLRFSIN
How it was run: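 P450-Glo CYP1A2, 1536-well qHTS: enzyme/proluciferin substrate + cpd (DMSO), 10 min RT; NADPH regen, 1 h RT; detection reagent, 20 min; luminescence, RLU.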

[9] = target: Voltage-gated inwardly rectifying potassium channel KCNH2 (Homo sapiens) (UniProt Q12809); test: Human Ether-a-go-go-Related Gene (hERG) channel small molecule antagonists: fluorescence cell-based qHTS assay (AID 1671200); also: nearly all actives have a fitted effect of over 50% in size;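 as to activity change, negative = inhibition: hERG-expressing U2OS cells given a thallium stimulus after FluxOR II dye loading; series mostly up to about 77 µM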
Voltage-gated inwardly rectifying potassium channel KCNH2 (Homo sapiens), sequence (Q12809 whole entry, looked up): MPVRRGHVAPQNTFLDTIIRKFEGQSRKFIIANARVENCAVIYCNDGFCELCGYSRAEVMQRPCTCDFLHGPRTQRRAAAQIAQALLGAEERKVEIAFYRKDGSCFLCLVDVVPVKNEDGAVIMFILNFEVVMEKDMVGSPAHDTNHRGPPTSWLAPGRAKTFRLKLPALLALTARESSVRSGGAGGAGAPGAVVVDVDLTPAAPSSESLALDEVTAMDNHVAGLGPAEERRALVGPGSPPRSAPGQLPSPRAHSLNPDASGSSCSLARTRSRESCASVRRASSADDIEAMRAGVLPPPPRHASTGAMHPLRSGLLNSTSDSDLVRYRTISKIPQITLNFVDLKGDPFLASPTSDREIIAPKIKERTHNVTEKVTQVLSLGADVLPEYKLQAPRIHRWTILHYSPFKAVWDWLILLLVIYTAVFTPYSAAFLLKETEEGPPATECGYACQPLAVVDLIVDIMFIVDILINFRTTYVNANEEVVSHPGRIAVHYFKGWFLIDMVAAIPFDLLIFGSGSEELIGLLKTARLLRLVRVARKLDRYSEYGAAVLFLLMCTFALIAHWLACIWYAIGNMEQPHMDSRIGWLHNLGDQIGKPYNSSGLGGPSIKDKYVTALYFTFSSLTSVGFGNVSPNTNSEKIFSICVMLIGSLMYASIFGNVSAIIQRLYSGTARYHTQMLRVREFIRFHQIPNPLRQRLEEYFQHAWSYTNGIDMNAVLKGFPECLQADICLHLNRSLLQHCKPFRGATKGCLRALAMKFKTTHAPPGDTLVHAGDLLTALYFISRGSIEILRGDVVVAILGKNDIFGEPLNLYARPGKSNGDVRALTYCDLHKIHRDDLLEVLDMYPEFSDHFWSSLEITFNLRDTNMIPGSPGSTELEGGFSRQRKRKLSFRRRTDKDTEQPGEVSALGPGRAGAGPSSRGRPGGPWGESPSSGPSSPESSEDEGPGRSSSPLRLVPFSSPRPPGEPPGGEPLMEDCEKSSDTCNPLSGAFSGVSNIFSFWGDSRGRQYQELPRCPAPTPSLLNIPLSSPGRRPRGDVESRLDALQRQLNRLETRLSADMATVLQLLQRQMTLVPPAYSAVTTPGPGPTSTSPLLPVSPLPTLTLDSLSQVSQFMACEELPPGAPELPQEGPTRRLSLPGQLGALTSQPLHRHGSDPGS
How it was run: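 Thallium served as the potassium surrogate; its influx into dye-loaded U2OS cells carrying the channel was measured by fluorescence over 2 min.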

[10] = target: Cytochrome P450 3A4 (Homo sapiens) (UniProt P08684); test: Cytochrome P450 Family 3 Subfamily A Member 4 (CYP3A4) small molecule antagonists: luciferase reporter qHTS assay (AID 1671201); also: nearly all actives have a fitted effect of over 50% in size; as to activity change, negative = inhibition: series mostly up to about 120 µM
Cytochrome P450 3A4 (Homo sapiens), sequence (P08684 whole entry, looked up): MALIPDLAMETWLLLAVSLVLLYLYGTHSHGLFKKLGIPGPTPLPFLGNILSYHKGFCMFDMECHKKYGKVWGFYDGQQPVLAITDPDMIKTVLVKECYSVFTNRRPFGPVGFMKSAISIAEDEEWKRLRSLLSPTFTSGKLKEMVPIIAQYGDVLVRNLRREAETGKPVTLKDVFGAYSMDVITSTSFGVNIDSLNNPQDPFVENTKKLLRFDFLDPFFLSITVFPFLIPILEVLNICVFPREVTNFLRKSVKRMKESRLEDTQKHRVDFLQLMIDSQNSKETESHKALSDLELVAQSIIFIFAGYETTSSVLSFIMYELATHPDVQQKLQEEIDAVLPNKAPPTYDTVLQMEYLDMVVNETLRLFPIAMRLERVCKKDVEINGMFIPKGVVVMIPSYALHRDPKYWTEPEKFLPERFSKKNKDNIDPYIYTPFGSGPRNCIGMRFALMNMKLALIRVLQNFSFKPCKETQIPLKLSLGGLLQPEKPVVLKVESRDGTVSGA
How it was run: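 Relative luminescence units after 20 min with luciferin detection reagent served as read-out. Beforehand, CYP3A4 turned over a proluciferin substrate for 1 h at room temperature with NADPH regeneration, following 10 min compound preincubation.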
% is scaled to controls: 0 for no effect and ±100 for the full control effect; potency is read from the fitted curve at half-maximal effect.

CCc1c(Br)c(Br)c(Br)c(Br)c1Br
active: Potency [8] 11.2 µM
inactive: Potency [1] | Potency [2] | Potency [3] | Potency [4] | Potency [5] | Potency [6] | Potency [7] | Potency [9] | Potency [10]

OCCCc1cccnc1
inactive: Potency [1] | Potency [2] | Potency [3] | Potency [4] | Potency [5] | Potency [6] | Potency [7] | Potency [8] | Potency [9]
active: Potency [10] 15.9 µM

Cc1cncc(C)c1
inactive: Potency [1] | Potency [2] | Potency [3] | Potency [4] | Potency [5] | Potency [6] | Potency [7] | Potency [8] | Potency [9] | Potency [10]

CCOC(=O)CC(C)O (configuration not stated)
inactive: Potency [1] | Potency [2] | Potency [3] | Potency [4] | Potency [5] | Potency [6] | Potency [7] | Potency [8] | Potency [9] | Potency [10]

C=C(C)CCCC
inactive: Potency [1] | Potency [2] | Potency [3] | Potency [4] | Potency [5] | Potency [6] | Potency [7] | Potency [8] | Potency [9] | Potency [10]

CCCCCCCCC(C)=O
inactive: Potency [1] | Potency [2] | Potency [3] | Potency [4] | Potency [5] | Potency [6] | Potency [7] | Potency [8] | Potency [9] | Potency [10]

O=C1c2c(O)ccc([N+](=O)[O-])c2C(=O)c2c([N+](=O)[O-])ccc(O)c21
active: Potency [1] 12.1 µM | Potency [3] 24.1 µM | Potency [5] 31.4 µM | Potency [6] 12.5 µM | Potency [7] 28 µM | Potency [8] 7.03 µM | Potency [10] 12.5 µM
inactive: Potency [2] | Potency [4] | Potency [9]

Cc1cc(Nc2ccc(O)cc2)ccc1N
inactive: Potency [9]
active: Potency [1] 27.2 µM | Potency [2] 21.6 µM | Potency [3] 48.3 µM | Potency [4] 9.64 µM | Potency [5] 39.8 µM | Potency [6] 19.9 µM | Potency [7] 5.62 µM | Potency [8] 35.4 µM | Potency [10] 7.93 µM

CCOB(OCC)OCC
inactive: Potency [1] | Potency [2] | Potency [3] | Potency [4] | Potency [5] | Potency [6] | Potency [7] | Potency [8] | Potency [9] | Potency [10]

O=S(=O)(O)c1cc(S(=O)(=O)O)c2ccc3c(S(=O)(=O)O)cc(S(=O)(=O)O)c4ccc1c2c43
inactive: activity change, negative = cytotoxicity [1] 5.57% [at 19 µM] | caspase-3/7 activation [2] -0.007% [at 19 µM] | activity change, negative = cytotoxicity [3] 6.28% [at 19 µM] | activation [4] -3.44% [at 19 µM] | activity change, negative = inhibition [5] -11.8% [at 23.6 µM] | activity change, negative = inhibition [6] -18.9% [at 23.6 µM] | activity change, negative = inhibition [7] -1.93% [at 23.6 µM] | activity change, negative = inhibition [8] -17.6% [at 23.6 µM] | activity change, negative = inhibition [9] 2.85% [at 15.8 µM] | activity change, negative = inhibition [10] 10.6% [at 23.6 µM]

CCCCCCS
inactive: Potency [1] | Potency [2] | Potency [3] | Potency [4] | Potency [5] | Potency [6] | Potency [7] | Potency [9] | Potency [10]

Cc1cnccn1
inactive: Potency [1] | Potency [2] | Potency [3] | Potency [4] | Potency [5] | Potency [6] | Potency [7] | Potency [8] | Potency [9] | Potency [10]

CCOC(OCC)C(=O)c1ccccc1
inactive: Potency [1] | Potency [2] | Potency [3] | Potency [4] | Potency [5] | Potency [6] | Potency [7] | Potency [9] | Potency [10]
active: Potency [8] 31.7 µM

CN(C)c1ccc(N=Nc2ccccc2C(=O)O)cc1
active: Potency [1] 9.69 µM | Potency [3] 54.5 µM | Potency [4] 21.7 µM | Potency [5] 39.9 µM | Potency [6] 35.6 µM | Potency [7] 31.7 µM | Potency [8] 25.2 µM
inactive: Potency [2] | Potency [9] | Potency [10]

CCc1cccc(CC)c1NC(=O)C(=O)O
inactive: Potency [1] | Potency [2] | Potency [3] | Potency [4] | Potency [5] | Potency [6] | Potency [7] | Potency [9] | Potency [10]

CCN=C1C=CC(=C(c2ccc(N(CC)CC)cc2)c2ccc(N(CC)CC)cc2)c2ccccc21
active: Potency [1] 0.963 µM | Potency [3] 8.58 µM | Potency [4] 0.0242 µM | Potency [5] 12.6 µM | Potency [6] 17.7 µM | Potency [7] 15.8 µM | Potency [8] 25 µM | Potency [9] 0.345 µM | Potency [10] 8.88 µM
inactive: Potency [2]

C[Si](C)O[Si](C)C
inactive: Potency [1] | Potency [2] | Potency [3] | Potency [4] | Potency [5] | Potency [6] | Potency [7] | Potency [8] | Potency [9] | Potency [10]

CCCC(=O)OCC(COC(=O)CCC)OC(=O)CCC
inactive: Potency [1] | Potency [2] | Potency [3] | Potency [4] | Potency [5] | Potency [9] | Potency [10]
active: Potency [6] 20 µM | Potency [7] 5.64 µM | Potency [8] 28.3 µM

C=CC/C=C/C/C=C/C/C=C/C
inactive: Potency [1] | Potency [2] | Potency [3] | Potency [4] | Potency [5] | Potency [6] | Potency [7] | Potency [9] | Potency [10]

C=CC(=O)OCCC#N
active: Potency [1] 61.5 µM
inactive: Potency [2] | Potency [3] | Potency [4] | Potency [5] | Potency [6] | Potency [7] | Potency [8] | Potency [9] | Potency [10]
